Measurements reported in the supplement of paper PMC6279402.
Where a name gives a salt, the structure may show the parent alone. ± gives the standard deviation of the averaged measurements.

System: A549
Assay: relative viability (normalised to negative control = 1, bortezomib = 0) (fraction); higher = less cytotoxic
Conditions: inflammatory serum-free RHB-A with cytokines + LPS, 5 d + 24 h CellTiter-Blue
Method: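 A549 KRAS-mutant NSCLC cells, pre-treated 5 µM GSK126 or vehicle (DMSO), were seeded at 250 cells/well in 384-well plates in serum-free RHB-A medium with inflammatory cytokines/LPS and treated with Selleck kinase inhibitor and NCI oncology compounds at 30 or 300 nM in triplicate, refreshed at 48 h. Viability was read by CellTiter-Blue after 5 d plus 24 h and normalised per plate with cellHTS2 (mean of bortezomib positive control = 0, mean of negative control = 1).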

[1] = compound 30 nM, GSK126 pretreatment: 5 uM GSK126
[2] = compound 30 nM, GSK126 pretreatment: none (vehicle)
[3] = compound 300 nM, GSK126 pretreatment: 5 uM GSK126
[4] = compound 300 nM, GSK126 pretreatment: none (vehicle)

Structure (SMILES)	relative viability [1]	relative viability [2]	relative viability [3]	relative viability [4]
C=C1C[C@@H]2[C@H](CC[C@]3(C)C(=O)CC[C@@H]23)[C@@]2(C)C=CC(=O)C=C12 [Exemestane]	0.797 ± 0.073	0.82 ± 0.079	0.839 ± 0.17	0.971 ± 0.086
O=P1(NCCCl)OCCCN1CCCl (stereo not given) [Ifosfamide]	0.792 ± 0.087	0.806 ± 0.063	0.803 ± 0.16	0.91 ± 0.11
Oc1ncc(N(CCCl)CCCl)c(O)n1 [Uracil mustard]	0.792 ± 0.024	0.801 ± 0.027	0.81 ± 0.029	0.87 ± 0.03
O=C(O)CCCc1ccc(N(CCCl)CCCl)cc1 [Chlorambucil]	0.933 ± 0.1	0.844 ± 0.11	0.836 ± 0.13	0.845 ± 0.12
Cc1ccccc1-n1c(Cn2cnc3c(N)ncnc32)nc2cccc(C)c2c1=O	0.828 ± 0.076	0.784 ± 0.083	0.79 ± 0.088	0.875 ± 0.056
Cc1c(N)nc([C@H](CC(N)=O)NC[C@H](N)C(N)=O)nc1C(=O)N[C@H](C(=O)N[C@H](C)[C@@H](O)[C@H](C)C(=O)N[C@H](C(=O)NCCc1nc(-c2nc(C(=O)NCCC[S+](C)C)cs2)cs1)[C@@H](C)O)[C@@H](OC1OC(CO)C(O)C(O)C1OC1OC(CO)C(O)C(OC(N)=O)C1O)c1cnc[nH]1 (stereo not given in full) [Bleomycin sulfate]	0.821 ± 0.13	0.871 ± 0.061	0.739 ± 0.064	0.84 ± 0.069
C1CN1c1nc(N2CC2)nc(N2CC2)n1 [Triethylenemelamine]	0.834 ± 0.081	0.834 ± 0.059	0.828 ± 0.012	0.918 ± 0.042
Cn1cc(C2=C(c3cn(C4CCN(Cc5ccccn5)CC4)c4ccccc34)C(=O)NC2=O)c2ccccc21 [Enzastaurin]	0.823 ± 0.11	0.831 ± 0.05	0.789 ± 0.042	0.802 ± 0.037
Cc1ccccc1-n1c(Cn2ncc3c(N)ncnc32)nc2cccc(C)c2c1=O	0.756 ± 0.055	0.787 ± 0.046	0.689 ± 0.12	0.857 ± 0.13
NCCCNCCSP(=O)(O)O [Amifostine]	0.96 ± 0.16	0.908 ± 0.078	0.964 ± 0.12	0.96 ± 0.078
